The record followed here is ChEMBL document CHEMBL3988442, “University of Dundee, Small-Polar-MMV Screening Library” (2021).

For part of these data: Results with a measured potency or affinity are listed apart.

The first assay addresses T1, Ubiquitin-activating enzyme e1, putative (Leishmania donovani (strain BPK282A1)) (UniProt E9BSI1).
T1 sequence (whole entry): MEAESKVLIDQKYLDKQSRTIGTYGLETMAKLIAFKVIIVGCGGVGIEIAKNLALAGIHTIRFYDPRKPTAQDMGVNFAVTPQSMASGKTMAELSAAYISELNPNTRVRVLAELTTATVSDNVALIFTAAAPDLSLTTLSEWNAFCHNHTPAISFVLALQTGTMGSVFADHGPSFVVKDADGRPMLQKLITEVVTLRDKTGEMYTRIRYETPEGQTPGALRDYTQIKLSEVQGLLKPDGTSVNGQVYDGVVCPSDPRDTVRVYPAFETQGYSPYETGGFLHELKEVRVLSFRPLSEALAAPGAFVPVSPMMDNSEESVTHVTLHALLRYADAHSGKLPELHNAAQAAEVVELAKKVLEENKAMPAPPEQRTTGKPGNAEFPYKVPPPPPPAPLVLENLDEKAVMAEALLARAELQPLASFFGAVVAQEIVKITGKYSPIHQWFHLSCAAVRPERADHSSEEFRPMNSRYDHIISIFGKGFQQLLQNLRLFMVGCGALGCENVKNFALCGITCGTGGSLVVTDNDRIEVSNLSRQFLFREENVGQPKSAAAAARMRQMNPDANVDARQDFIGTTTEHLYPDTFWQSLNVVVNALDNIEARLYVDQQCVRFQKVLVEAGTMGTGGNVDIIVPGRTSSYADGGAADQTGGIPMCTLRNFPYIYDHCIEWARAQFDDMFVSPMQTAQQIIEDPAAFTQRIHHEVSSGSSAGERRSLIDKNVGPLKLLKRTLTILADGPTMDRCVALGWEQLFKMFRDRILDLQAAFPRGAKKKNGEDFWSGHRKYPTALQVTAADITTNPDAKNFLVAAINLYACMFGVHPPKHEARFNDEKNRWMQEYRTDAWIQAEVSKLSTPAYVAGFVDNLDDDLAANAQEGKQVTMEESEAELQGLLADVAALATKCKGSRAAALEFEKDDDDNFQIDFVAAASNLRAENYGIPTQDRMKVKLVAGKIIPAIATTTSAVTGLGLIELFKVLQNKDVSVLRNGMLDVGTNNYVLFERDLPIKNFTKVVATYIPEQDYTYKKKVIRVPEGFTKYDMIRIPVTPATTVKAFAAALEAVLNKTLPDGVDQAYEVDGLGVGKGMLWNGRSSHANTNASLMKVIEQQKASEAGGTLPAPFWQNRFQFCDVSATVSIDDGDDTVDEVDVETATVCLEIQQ
Briefly: Leishmania donovani Ubiquitin Activating Enzyme (LdE1). Format: functional. The note with it: 30 µM. Set-up: scale not given: direction of the effect not stated beside the values.
For `Cc1cccc(CN2C(=O)CCC23CCN(Cc2cccn2C)CC3)n1`, the Percent Effect was 27.3%.

For the molecule `CN(C(=O)CN1CCOC(Cn2cccn2)C1)c1nccs1` (stereo not drawn), the Percent Effect turned out to be 18.2%.

Consider `c1cc(-c2nc(CN3CCn4c(nnc4C4CC4)C3)cs2)cs1`, for which the Percent Effect is -23.1%.

`CS(=O)(=O)NCC1CCCN(C(=O)COCC(F)(F)F)C1` (stereo not drawn): the Percent Effect was 15.4%.

In the case of `COc1ccc(-c2nc(CN3CCc4c(ncn4C)C3)cs2)cc1`, the Percent Effect was -12.8%.

Turning to `Cc1cccc(CN2CCC3(CCN(c4ccccn4)C3)C2=O)c1` (stereo not drawn), the Percent Effect is 16.9%.

Regarding `CCCC(C)C(=O)N1CCC(n2cccc2C(=O)OC)CC1` (stereo not drawn), the Percent Effect came to 10.4%.

Consider `O=C(NCC1CCOC1)Nc1ccc(OCC(F)(F)F)nc1` (stereo not drawn), for which the Percent Effect is 7.69%.

For `Cc1ncc(-c2ccnc(N3CCN(C)CC3)n2)c(-c2cccnc2)n1`, the Percent Effect was found to be 8%.

Take `Cc1cc(OCC(=O)N2CCCC(c3noc(C)n3)C2)no1` (stereo not drawn): the Percent Effect was determined as 13.3%.

For `COc1ccc(OCCN(C)C(=O)NC(C)c2nncn2C)cc1` (stereo not drawn), the Percent Effect was 10.7%.

With `CCc1ccsc1C(=O)N1CCN(C(=O)CC(F)(F)F)CC1`, the Percent Effect turned out to be 18.2%.

Consider `CC(C(=O)N1CCCC1)N1CCC(c2nccn2Cc2cscn2)CC1` (stereo not drawn), for which the Percent Effect turned out to be 0%.

Take `CCC(=O)N1CCC(O)(c2ncc(OC)nc2OC)CC1`: the Percent Effect amounted to 9.33%.

With `O=C(c1cc(Cl)c2c(c1)OCCO2)N1CCCC(n2cncn2)C1` (stereo not drawn), the Percent Effect was -5.33%.

As to `CN(C)CC1CN(Cc2nnc(-c3ccccc3Cl)o2)CCO1` (stereo not drawn), the Percent Effect was determined as 13.3%.

With `Cc1ccc(OCC(O)CN2CCC(Cn3cccn3)CC2)cc1` (stereo not drawn), the Percent Effect was determined as 7.79%.

As for `COCCN1CCCN(C(=O)NC(C)Cn2ccnc2)CC1` (stereo not drawn), the Percent Effect came to 13%.

Take `CCc1nc(C2CCCN2C(=O)c2ccoc2C)no1` (stereo not drawn): the Percent Effect was -2.56%.

On to `COc1cc(CNCc2ccc(NC(=O)NC(C)C)cc2)cc(OC)c1`, for which the Percent Effect was 15.6%.

For the molecule `Cc1cc(NC(=O)N(CC2CCOC2)C2CC2)no1` (stereo not drawn), the Percent Effect was determined as 13.3%.

In the case of `COc1ccc(F)cc1C(=O)N(C)Cc1cc(C)on1`, the Percent Effect amounted to 15.4%.

With `CN(C)C(=O)N1C[C@H]2CCC[C@@]2(COc2ccccn2)C1`, the Percent Effect is 6.49%.

In the case of `COc1ncc(C2CC(=O)NCc3nc4ccccn4c32)cn1` (stereo not drawn), the Percent Effect is 5.41%.

For `Cn1nc2c(cc1=O)CN(Cc1nc(C(C)(C)C)no1)CC2`, the Percent Effect turned out to be 29.3%.

With `Fc1cnc(N2CCOCC3(CCCN(c4nncs4)C3)C2)nc1` (stereo not drawn), the Percent Effect was found to be 6.49%.

Take `CN1CCCn2c(nc(CNC(=O)c3ccsc3)cc2=O)C1`: the Percent Effect turned out to be 1.3%.

On to `Cc1ccc(-c2nc(CN3CCn4c(nnc4C4CC4)C3)co2)cc1`, for which the Percent Effect was -5.33%.

For `O=c1cc(Cn2cncn2)nc2n1CCCN(CC1CC1)C2`, the Percent Effect was determined as 11.7%.

As for `CC(c1nc(C2CC2)no1)N1CCN(Cc2ccsc2)CC1` (stereo not drawn), the Percent Effect was found to be 2.56%.

For the molecule `O=c1c2ccccc2nc2n1C(CSc1ccc(Cl)cc1Cl)CN2` (stereo not drawn), the Percent Effect stood at 19.5%.

Consider `CCc1cc(O)nc(C2CCCN2C(=O)c2cc(C)no2)n1` (stereo not drawn), for which the Percent Effect turned out to be 17.3%.

In the case of `CN(C)C(=O)CCC(=O)NCc1cccnc1-n1cnc2ccccc21`, the Percent Effect is -2.7%.

As for `CCc1nccn1C1CCCN(C(=O)Cc2ccc(OC)c(F)c2)C1` (stereo not drawn), the Percent Effect stood at 16%.

As for `CC(=O)N1C[C@@H](c2ccsc2)[C@@H]2CN(Cc3ccccc3)CC[C@@H]21`, the Percent Effect turned out to be 12%.

Take `CN(C)CC1CN(Cc2coc(-c3ccccc3Cl)n2)CCO1` (stereo not drawn): the Percent Effect is 13.3%.

For the molecule `CCNC(=O)[C@@H]1C[C@@H](NC(=O)Cc2ccncc2)CN1Cc1ccsc1`, the Percent Effect came to 2.7%.

As for `CC(C)(C)C(O)CN1CCN(C(=O)c2cccc3[nH]ncc23)CC1` (stereo not drawn), the Percent Effect worked out at 20.5%.

In the case of `CC(C)c1cc(N2CCN(c3ccc(O)cc3)CC2)n2nccc2n1`, the Percent Effect came to 5.41%.

For a further assay, the target named is Sialic acid-binding Ig-like lectin 9 (Homo sapiens) (UniProt Q9Y336). Briefly: Hs-Siglec9 ALPHAscreen SOP 20170721. Set-up: scale not given: direction of the effect not stated beside the values. To be noted: 10 µM. Background: Alpha assays give light when donor and acceptor beads are brought close together.
Sequence of Sialic acid-binding Ig-like lectin 9 (Homo sapiens) (Q9Y336 whole entry): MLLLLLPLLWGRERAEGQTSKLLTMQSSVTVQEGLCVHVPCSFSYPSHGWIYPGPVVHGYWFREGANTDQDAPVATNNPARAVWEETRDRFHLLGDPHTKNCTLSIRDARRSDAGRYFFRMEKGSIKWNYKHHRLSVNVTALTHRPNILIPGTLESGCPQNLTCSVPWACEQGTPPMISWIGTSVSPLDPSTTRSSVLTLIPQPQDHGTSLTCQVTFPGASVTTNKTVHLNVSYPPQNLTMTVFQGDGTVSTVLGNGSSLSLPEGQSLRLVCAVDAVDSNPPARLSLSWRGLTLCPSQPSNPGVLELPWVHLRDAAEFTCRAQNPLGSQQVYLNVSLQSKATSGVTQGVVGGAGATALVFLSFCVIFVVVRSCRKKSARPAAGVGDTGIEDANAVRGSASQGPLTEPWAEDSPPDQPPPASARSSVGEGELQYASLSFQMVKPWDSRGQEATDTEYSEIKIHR
`Cc1cccc(CN2C(=O)CCC23CCN(Cc2cccn2C)CC3)n1`: the Percent Effect was -0.409%.

As for `CN(C(=O)CN1CCOC(Cn2cccn2)C1)c1nccs1` (stereo not drawn), the Percent Effect is 0.761%.

On to `c1cc(-c2nc(CN3CCn4c(nnc4C4CC4)C3)cs2)cs1`, for which the Percent Effect was -7.08%.

Consider `CS(=O)(=O)NCC1CCCN(C(=O)COCC(F)(F)F)C1` (stereo not drawn), for which the Percent Effect was determined as 0.69%.

For `COc1ccc(-c2nc(CN3CCc4c(ncn4C)C3)cs2)cc1`, the Percent Effect is -13.6%.

For the molecule `Cc1cccc(CN2CCC3(CCN(c4ccccn4)C3)C2=O)c1` (stereo not drawn), the Percent Effect was 0.691%.

As for `CCCC(C)C(=O)N1CCC(n2cccc2C(=O)OC)CC1` (stereo not drawn), the Percent Effect amounted to 13.2%.

As to `O=C(NCC1CCOC1)Nc1ccc(OCC(F)(F)F)nc1` (stereo not drawn), the Percent Effect worked out at 2.59%.

Take `Cc1ncc(-c2ccnc(N3CCN(C)CC3)n2)c(-c2cccnc2)n1`: the Percent Effect was -2.21%.

With `Cc1cc(OCC(=O)N2CCCC(c3noc(C)n3)C2)no1` (stereo not drawn), the Percent Effect is -8.66%.

For the molecule `COc1ccc(OCCN(C)C(=O)NC(C)c2nncn2C)cc1` (stereo not drawn), the Percent Effect was -0.704%.

With `CCc1ccsc1C(=O)N1CCN(C(=O)CC(F)(F)F)CC1`, the Percent Effect is 11.7%.

In the case of `CC(C(=O)N1CCCC1)N1CCC(c2nccn2Cc2cscn2)CC1` (stereo not drawn), the Percent Effect was 12.9%.

As for `CCC(=O)N1CCC(O)(c2ncc(OC)nc2OC)CC1`, the Percent Effect is 3.93%.

With `O=C(c1cc(Cl)c2c(c1)OCCO2)N1CCCC(n2cncn2)C1` (stereo not drawn), the Percent Effect is 5.05%.

As for `CN(C)CC1CN(Cc2nnc(-c3ccccc3Cl)o2)CCO1` (stereo not drawn), the Percent Effect is -7.04%.

As to `Cc1ccc(OCC(O)CN2CCC(Cn3cccn3)CC2)cc1` (stereo not drawn), the Percent Effect is 7.42%.

Consider `COCCN1CCCN(C(=O)NC(C)Cn2ccnc2)CC1` (stereo not drawn), for which the Percent Effect was 12.5%.

As to `CCc1nc(C2CCCN2C(=O)c2ccoc2C)no1` (stereo not drawn), the Percent Effect was 10.5%.

For the molecule `COc1cc(CNCc2ccc(NC(=O)NC(C)C)cc2)cc(OC)c1`, the Percent Effect was 5.02%.

On to `Cc1cc(NC(=O)N(CC2CCOC2)C2CC2)no1` (stereo not drawn), for which the Percent Effect was 6.54%.

On to `COc1ccc(F)cc1C(=O)N(C)Cc1cc(C)on1`, for which the Percent Effect was -5.44%.

Consider `CN(C)C(=O)N1C[C@H]2CCC[C@@]2(COc2ccccn2)C1`, for which the Percent Effect was -3.98%.

Regarding `COc1ncc(C2CC(=O)NCc3nc4ccccn4c32)cn1` (stereo not drawn), the Percent Effect was 1.68%.

For the molecule `Cn1nc2c(cc1=O)CN(Cc1nc(C(C)(C)C)no1)CC2`, the Percent Effect was 6.04%.

On to `Fc1cnc(N2CCOCC3(CCCN(c4nncs4)C3)C2)nc1` (stereo not drawn), for which the Percent Effect is -1.88%.

As for `CN1CCCn2c(nc(CNC(=O)c3ccsc3)cc2=O)C1`, the Percent Effect was -2.49%.

`Cc1ccc(-c2nc(CN3CCn4c(nnc4C4CC4)C3)co2)cc1`: the Percent Effect was -0.413%.

Take `O=c1cc(Cn2cncn2)nc2n1CCCN(CC1CC1)C2`: the Percent Effect is -1.33%.

Regarding `CC(c1nc(C2CC2)no1)N1CCN(Cc2ccsc2)CC1` (stereo not drawn), the Percent Effect was found to be 2.79%.

On to `O=c1c2ccccc2nc2n1C(CSc1ccc(Cl)cc1Cl)CN2` (stereo not drawn), for which the Percent Effect was -1.05%.

Regarding `CCc1cc(O)nc(C2CCCN2C(=O)c2cc(C)no2)n1` (stereo not drawn), the Percent Effect was -12.2%.

For `CN(C)C(=O)CCC(=O)NCc1cccnc1-n1cnc2ccccc21`, the Percent Effect is -1.92%.

Take `CCc1nccn1C1CCCN(C(=O)Cc2ccc(OC)c(F)c2)C1` (stereo not drawn): the Percent Effect amounted to 14.5%.

With `CC(=O)N1C[C@@H](c2ccsc2)[C@@H]2CN(Cc3ccccc3)CC[C@@H]21`, the Percent Effect worked out at 0.781%.

With `CN(C)CC1CN(Cc2coc(-c3ccccc3Cl)n2)CCO1` (stereo not drawn), the Percent Effect was -4.39%.

As for `CCNC(=O)[C@@H]1C[C@@H](NC(=O)Cc2ccncc2)CN1Cc1ccsc1`, the Percent Effect came to 3.71%.

On to `CC(C)(C)C(O)CN1CCN(C(=O)c2cccc3[nH]ncc23)CC1` (stereo not drawn), for which the Percent Effect is -18.1%.

Consider `CC(C)c1cc(N2CCN(c3ccc(O)cc3)CC2)n2nccc2n1`, for which the Percent Effect stood at 0.937%.
